Data published in PubChem BioAssay.

Assay: basal S. cerevisiae growth modulation, no modifier, primary screen, OD600, strain BY4716, 24 h, basal condition (AID 1173)
Settings: OD600, 24 h, higher = more signal, called active from +8 up or from −8 down

z-score, inactive:
O=C1O[C@H](c2ccccc2)[C@H](c2ccccc2)N2[C@H]1[C@@H](C(=O)O)[C@]1(C(=O)Nc3ccc(C#CC4=CCCCC4)cc31)[C@H]2c1ccc(OCCO)cc1 0.0899
N#Cc1ccc(NN2C(C(O)c3ccc([N+](=O)[O-])cc3)C=CC3C(=O)N(c4ccccc4)C(=O)C32)cc1 (stereo not drawn) -0.203
C=C(CCCC)/C(=C/C[C@H](OC(C)=O)c1ccc(CO)o1)c1cnc2ccccc2c1 -0.143
O=C1OCCC=C[C@H]2OC34C=CCN(Cc5ccccc5)C(=O)[C@H]3N(CCCCCCO)C(=O)[C@@H]4C12 (stereo partly drawn) 0.0187
C[C@]1(C(=O)NCc2ccccc2)c2ccccc2C(=O)N(Cc2ccc(OC(F)(F)F)cc2)[C@H]1c1ccc(CO)cc1 -1.51
CC(C)NC(=O)[C@@]1(Cc2ccccc2I)c2ccccc2C(=O)N(Cc2ccccc2)[C@H]1c1ccc(CO)cc1 -0.659
O=C1N(CCS(=O)(=O)c2ccccc2)c2ccccc2C[C@@]12COC(c1ccc(OCCCO)cc1)=N2 1.3
CC1CC/C=C\[C@H]2OC34C=CCN(Cc5ccccc5)C(=O)[C@H]3N(CCCCCO)C(=O)[C@@H]4C2C(=O)O1 (stereo partly drawn) -0.308
